For some of these results: Measured potencies and affinities stand elsewhere.

Common to all, as to parameters: scale not given: direction of the effect not stated beside the values
The target of assay [1] is Protein translocase subunit SecA (Escherichia coli (strain K12)) (UniProt P10408). Put plainly: Assay to Identify E. coli SecA ATPase Inhibitors. It counts as functional. As to conditions: 30 µM.
Assay [2] deals with T1, Ubiquitin-activating enzyme e1, putative (Leishmania donovani (strain BPK282A1)) (UniProt E9BSI1).
T1 sequence (whole entry): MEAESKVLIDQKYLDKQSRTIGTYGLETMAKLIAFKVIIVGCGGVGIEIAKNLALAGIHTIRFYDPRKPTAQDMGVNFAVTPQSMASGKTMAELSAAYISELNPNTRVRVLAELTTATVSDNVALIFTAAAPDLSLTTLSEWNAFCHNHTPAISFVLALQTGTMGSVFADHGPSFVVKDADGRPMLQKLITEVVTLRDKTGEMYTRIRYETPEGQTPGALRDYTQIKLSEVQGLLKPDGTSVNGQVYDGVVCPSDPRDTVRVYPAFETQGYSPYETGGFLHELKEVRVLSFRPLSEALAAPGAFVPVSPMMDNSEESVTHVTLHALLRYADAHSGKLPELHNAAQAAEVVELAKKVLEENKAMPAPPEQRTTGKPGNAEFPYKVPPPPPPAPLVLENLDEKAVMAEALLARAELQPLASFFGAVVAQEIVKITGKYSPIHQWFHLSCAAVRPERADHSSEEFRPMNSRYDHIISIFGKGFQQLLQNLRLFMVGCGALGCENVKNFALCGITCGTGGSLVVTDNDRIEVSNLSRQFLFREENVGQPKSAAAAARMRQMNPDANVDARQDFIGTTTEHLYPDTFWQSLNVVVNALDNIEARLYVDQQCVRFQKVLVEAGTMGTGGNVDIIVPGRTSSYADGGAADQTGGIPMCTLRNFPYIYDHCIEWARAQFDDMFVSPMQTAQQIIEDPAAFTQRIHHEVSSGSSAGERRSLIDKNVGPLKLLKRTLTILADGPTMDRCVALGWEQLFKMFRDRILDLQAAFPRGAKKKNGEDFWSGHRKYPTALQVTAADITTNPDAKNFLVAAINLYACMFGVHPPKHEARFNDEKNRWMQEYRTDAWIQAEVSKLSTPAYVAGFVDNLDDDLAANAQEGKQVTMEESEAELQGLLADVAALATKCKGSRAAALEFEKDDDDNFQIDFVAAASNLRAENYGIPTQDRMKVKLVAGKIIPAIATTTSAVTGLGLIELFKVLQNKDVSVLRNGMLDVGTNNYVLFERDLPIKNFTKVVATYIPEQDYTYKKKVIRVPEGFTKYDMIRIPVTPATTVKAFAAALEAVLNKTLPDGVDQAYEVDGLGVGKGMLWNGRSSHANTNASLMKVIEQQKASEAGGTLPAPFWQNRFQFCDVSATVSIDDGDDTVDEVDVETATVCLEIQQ
Put plainly: Leishmania donovani Ubiquitin Activating Enzyme (LdE1). As to conditions: 30 µM. It counts as functional.

Assay [3] has as its target AMP-activated protein kinase, AMPK (Homo sapiens) (UniProt P54646+O43741+P54619+Q9UGJ0+Q9Y478+Q13131+Q9UGI9). The assay can be described thus: AMP-dependent Kinase enzyme assay. An in vitro enzyme assay that detects ADP turnover that is directly proportional to AMPK activity. This uses naive AMPK that is activated during the assay with MK-8722. It is filed as functional. The settings on record: 30 µM.

For assay [4], the target named is Sialic acid-binding Ig-like lectin 9 (Homo sapiens) (UniProt Q9Y336). Put plainly: Hs-Siglec9 ALPHAscreen SOP 20170721. The settings on record: 10 µM. On the technique in general: In Alpha technology, singlet oxygen from a donor bead excites a nearby acceptor bead.
Another assay has as its system Trypanosoma cruzi. Put plainly: Trypanosoma cruzi phosphomannomutase and mannose-1-phosphate guanylyltransferase assay. It is filed as functional. As to conditions: 10 µM.
The target of assay [5] is T2, Arginase-2, mitochondrial (Homo sapiens) (UniProt P78540).
T2 sequence (whole entry): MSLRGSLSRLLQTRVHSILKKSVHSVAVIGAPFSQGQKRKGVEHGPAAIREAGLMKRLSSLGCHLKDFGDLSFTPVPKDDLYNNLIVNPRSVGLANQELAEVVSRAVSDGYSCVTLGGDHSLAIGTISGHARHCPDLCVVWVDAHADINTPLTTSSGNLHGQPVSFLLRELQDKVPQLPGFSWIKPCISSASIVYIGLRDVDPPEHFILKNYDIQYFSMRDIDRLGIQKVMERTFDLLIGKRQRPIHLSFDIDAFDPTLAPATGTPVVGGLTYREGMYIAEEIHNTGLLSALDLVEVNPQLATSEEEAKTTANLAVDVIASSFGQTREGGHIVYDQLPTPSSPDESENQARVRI
Put plainly: in vitro enzyme assay to detect the production of urea directly proportional to the activity of Arginase II. Further: in the data most compounds retested in dose-response had high values. It counts as functional. The settings on record: 33.3 µM.

For assay [6], the target named is T3, Proteasome subunit beta (Trypanosoma cruzi) (UniProt O96673).
T3 sequence (whole entry): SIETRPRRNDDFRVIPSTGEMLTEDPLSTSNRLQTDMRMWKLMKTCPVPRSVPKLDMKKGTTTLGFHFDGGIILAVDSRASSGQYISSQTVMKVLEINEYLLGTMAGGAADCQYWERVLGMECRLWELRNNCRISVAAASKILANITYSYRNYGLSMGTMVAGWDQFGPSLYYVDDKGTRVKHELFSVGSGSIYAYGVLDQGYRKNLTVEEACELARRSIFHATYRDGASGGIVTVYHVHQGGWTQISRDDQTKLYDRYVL
Put plainly: Trypanosoma cruzi proteasome chymotrypsin-like activity (TcProtChymo) assay. Further: in the data most compounds retested in dose-response had high values. It counts as functional. As to conditions: 9.37 µM.

For a further assay, the species on record is Homo sapiens. Put plainly: To identify inhibition of the IFN signalling (Jak-Stat) pathway via expression of an eGFP reporter gene under the control of an IFN-stimulated response element (ISRE) containing MxA promoter. It is filed as functional. The settings on record: 30 µM. In general terms: In a reporter assay the amount or activity of a reporter protein is the signal.

The target of assay [7] is T4, Tyrosyl-tRNA synthetase, putative (Trypanosoma cruzi (strain CL Brener)) (UniProt Q4DSP6).
T4 sequence (whole entry): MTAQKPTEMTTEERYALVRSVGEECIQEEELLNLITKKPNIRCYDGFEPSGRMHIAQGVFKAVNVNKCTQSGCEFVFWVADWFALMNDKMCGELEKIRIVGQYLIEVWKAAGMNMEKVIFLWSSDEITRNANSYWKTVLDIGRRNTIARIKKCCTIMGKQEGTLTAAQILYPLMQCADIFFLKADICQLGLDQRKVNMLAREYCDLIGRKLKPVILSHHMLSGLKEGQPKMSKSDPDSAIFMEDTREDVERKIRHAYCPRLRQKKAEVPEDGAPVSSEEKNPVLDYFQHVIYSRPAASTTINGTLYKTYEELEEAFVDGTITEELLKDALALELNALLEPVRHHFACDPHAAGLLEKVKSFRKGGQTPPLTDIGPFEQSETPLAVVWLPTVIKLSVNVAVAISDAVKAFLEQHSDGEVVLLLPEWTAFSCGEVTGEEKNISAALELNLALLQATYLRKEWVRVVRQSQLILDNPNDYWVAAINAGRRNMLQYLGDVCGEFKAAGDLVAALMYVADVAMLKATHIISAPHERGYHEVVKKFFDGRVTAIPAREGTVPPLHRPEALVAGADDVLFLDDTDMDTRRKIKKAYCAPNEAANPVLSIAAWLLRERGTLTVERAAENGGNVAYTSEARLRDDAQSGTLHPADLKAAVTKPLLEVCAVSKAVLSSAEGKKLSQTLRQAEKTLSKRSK
Put plainly: Trypanosoma cruzi tyrosyl tRNA synthetase (TcYRS) _High Tyrosine SOP. Further: in the data most compounds retested in dose-response had high values. It is filed as functional. The settings on record: 30 µM.

Assay [8] addresses T4, Tyrosyl-tRNA synthetase, putative (Trypanosoma cruzi (strain CL Brener)). Put plainly: Trypanosoma cruzi tyrosyl tRNA synthetase (TcYRS) SOP. It counts as functional. As to conditions: 30 µM.
For assay [9], the target named is Chromo domain-containing protein 1 (Saccharomyces cerevisiae (strain ATCC 204508 / S288c) (Baker's yeast)) (UniProt P32657). The assay can be described thus: ScCHD-1 Enzyme Inhibition Assay. Further: in the data most compounds retested in dose-response had high values. It counts as functional. As to conditions: 30 µM.
Chain of Chromo domain-containing protein 1 (Saccharomyces cerevisiae (strain ATCC 204508 / S288c) (Baker's yeast)) (P32657 whole entry, the tested form may be a part): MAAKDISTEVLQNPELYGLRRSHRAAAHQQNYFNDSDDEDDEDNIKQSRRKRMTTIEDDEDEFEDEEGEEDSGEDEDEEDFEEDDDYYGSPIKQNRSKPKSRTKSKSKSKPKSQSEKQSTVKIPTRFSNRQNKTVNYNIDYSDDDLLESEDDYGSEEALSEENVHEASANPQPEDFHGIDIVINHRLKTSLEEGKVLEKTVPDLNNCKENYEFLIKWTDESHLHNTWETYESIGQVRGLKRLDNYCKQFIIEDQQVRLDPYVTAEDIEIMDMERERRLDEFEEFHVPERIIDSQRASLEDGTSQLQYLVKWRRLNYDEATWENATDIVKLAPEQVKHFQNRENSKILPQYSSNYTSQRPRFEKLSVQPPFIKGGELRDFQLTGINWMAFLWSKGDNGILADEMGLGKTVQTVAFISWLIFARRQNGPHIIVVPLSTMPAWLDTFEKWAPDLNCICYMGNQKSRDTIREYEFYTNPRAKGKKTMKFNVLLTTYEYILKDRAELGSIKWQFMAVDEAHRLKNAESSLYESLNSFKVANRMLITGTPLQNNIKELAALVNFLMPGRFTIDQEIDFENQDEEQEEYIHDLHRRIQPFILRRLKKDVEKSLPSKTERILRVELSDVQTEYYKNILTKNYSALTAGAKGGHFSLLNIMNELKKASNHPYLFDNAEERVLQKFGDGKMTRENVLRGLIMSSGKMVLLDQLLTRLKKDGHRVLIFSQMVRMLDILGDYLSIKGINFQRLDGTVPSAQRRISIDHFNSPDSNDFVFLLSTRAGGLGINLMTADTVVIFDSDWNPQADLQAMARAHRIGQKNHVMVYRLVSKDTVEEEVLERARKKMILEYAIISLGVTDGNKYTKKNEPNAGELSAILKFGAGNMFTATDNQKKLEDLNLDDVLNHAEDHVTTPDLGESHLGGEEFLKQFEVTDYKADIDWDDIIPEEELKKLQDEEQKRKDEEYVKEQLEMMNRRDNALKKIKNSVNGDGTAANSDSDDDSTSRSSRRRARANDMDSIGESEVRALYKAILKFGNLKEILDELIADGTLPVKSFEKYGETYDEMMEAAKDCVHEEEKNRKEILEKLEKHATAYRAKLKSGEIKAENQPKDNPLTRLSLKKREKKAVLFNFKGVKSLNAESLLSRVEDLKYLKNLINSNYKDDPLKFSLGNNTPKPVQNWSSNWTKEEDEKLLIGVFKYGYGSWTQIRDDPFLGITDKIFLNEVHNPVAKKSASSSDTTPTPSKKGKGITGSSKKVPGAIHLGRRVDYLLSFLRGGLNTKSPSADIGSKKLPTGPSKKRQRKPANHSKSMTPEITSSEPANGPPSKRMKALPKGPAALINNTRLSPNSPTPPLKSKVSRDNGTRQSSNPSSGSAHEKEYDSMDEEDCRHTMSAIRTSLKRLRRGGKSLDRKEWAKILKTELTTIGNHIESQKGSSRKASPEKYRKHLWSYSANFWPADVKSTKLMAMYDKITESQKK

Chain of Protein translocase subunit SecA (Escherichia coli (strain K12)) (P10408 whole entry): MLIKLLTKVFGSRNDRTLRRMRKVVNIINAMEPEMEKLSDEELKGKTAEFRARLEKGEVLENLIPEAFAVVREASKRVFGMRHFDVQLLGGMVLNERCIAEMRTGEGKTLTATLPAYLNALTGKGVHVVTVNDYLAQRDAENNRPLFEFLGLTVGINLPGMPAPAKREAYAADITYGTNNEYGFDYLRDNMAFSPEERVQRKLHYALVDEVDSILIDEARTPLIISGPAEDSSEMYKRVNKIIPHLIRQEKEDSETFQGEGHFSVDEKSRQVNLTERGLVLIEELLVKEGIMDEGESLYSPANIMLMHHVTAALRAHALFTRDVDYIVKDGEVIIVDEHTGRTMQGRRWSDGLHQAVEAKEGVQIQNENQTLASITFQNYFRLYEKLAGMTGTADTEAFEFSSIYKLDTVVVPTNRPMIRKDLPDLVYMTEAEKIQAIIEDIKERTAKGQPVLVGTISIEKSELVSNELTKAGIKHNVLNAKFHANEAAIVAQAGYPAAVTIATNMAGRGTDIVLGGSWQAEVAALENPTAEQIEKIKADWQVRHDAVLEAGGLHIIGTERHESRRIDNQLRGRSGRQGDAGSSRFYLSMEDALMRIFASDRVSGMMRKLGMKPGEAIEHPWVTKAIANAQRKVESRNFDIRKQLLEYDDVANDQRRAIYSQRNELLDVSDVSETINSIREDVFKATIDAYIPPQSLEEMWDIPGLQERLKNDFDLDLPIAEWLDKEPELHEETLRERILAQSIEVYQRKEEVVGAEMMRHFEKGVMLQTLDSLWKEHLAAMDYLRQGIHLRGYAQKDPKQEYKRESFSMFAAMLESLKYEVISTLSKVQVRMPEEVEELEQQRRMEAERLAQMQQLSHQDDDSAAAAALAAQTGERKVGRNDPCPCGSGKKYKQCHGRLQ
Chain of Sialic acid-binding Ig-like lectin 9 (Homo sapiens) (Q9Y336 whole entry): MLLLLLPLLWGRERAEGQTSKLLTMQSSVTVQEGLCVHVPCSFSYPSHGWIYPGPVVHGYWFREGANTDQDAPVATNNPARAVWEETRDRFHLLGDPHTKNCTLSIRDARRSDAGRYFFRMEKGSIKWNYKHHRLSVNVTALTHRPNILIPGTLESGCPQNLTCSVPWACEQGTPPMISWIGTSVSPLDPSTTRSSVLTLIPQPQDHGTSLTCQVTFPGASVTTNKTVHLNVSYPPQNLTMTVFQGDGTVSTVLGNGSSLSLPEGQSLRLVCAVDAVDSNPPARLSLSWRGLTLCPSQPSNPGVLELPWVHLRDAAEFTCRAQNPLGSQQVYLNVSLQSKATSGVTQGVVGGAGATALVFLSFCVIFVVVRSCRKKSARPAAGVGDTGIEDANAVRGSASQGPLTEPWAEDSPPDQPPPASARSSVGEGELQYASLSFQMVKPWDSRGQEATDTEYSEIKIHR

In the case of `O=C(NCCCN1CCCC1)c1n[nH]c(=O)c2ccccc12`, the Percent Effect in assay [1] is -2.88%; in assay [2], 20.8%; in [3], 0.621%; in assay [4], -1.51%; in the assay on Trypanosoma cruzi, -10.7%; in assay [5], 2.13%. Further, the Percent Effect was 5.74% in [6]; 11.3% in the assay filed under Homo sapiens; 6.8% in assay [7]; 12.2% in [8]; -6.65% in [9].

Take `CC(C)c1csc(C2CCCN(C(=O)c3ncccn3)C2)n1` (stereo not drawn): the Percent Effect was -4.12% in assay [1]; -2.7% in [2]; 4.03% in [3]; -10.4% in assay [4]; -4.99% with Trypanosoma cruzi; -0.744% in assay [5]. Moreover, the Percent Effect in assay [6] was 3.69%; in the assay filed under Homo sapiens, 7.7%; in assay [7], -3.23%; in assay [8], -3.7%; in assay [9], -2.9%.

Take `Cc1ccc(-c2csc(N)c2C#N)cc1`: the Percent Effect was -0.493% in assay [1]; 6.67% in assay [2]; -1.04% in assay [3]; 11.3% in [4]; -3.34% in the assay on Trypanosoma cruzi; -4.05% in assay [5]. Also, the Percent Effect was 13.1% in [6]; 28% in the assay listed under Homo sapiens; -6.35% in assay [7]; -12.8% in [8]; 2.72% in assay [9].

As to `CCN(Cc1nc(C(C)C)no1)Cc1cccs1`, the Percent Effect in assay [1] is -3.02%; in [2] it was 7.79%; in [3] it was -1.84%; in assay [4] it was 6.48%; in the assay on Trypanosoma cruzi, 5.8%; in assay [5], 1.38%. Moreover, the Percent Effect in assay [6] was 12%; in the assay listed under Homo sapiens, 6.22%; in assay [7], 1.07%; in [8], -1.24%; in assay [9], -5.13%.

In the case of `CC1CN(C(=O)NCCCn2cncn2)CCO1` (stereo not drawn), the Percent Effect is -2.77% in assay [1]; 7.89% in [2]; 1.46% in assay [3]; 3.56% in assay [4]; -2.82% with Trypanosoma cruzi; 5.75% in assay [5]. In addition, the Percent Effect is 2.84% in assay [6]; -1.05% in the assay listed under Homo sapiens; 5.39% in assay [7]; 7.32% in [8]; -1.67% in assay [9].

With `O=C1NCC2(CCCN(CCc3ccccc3)C2)Oc2ccccc21` (stereo not drawn), the Percent Effect is -3.06% in [1]; 6.76% in [2]; 2.18% in [3]; -8.67% in assay [4]; -3.36% in the assay on Trypanosoma cruzi; 2.55% in [5]. The Percent Effect in assay [6] is 6.86%; in the assay listed under Homo sapiens, 15.8%; in assay [7] it was -1.07%; in [8], 6.49%; in assay [9], -14.2%.

Take `Cc1cc(S(=O)(=O)NCc2cccc(C(=O)N3CCCC3)c2)c(C)s1`: the Percent Effect in assay [1] is -4.9%; in [2], 13%; in [3], -3.16%; in assay [4], -6.78%; with Trypanosoma cruzi, 4.21%; in assay [5] it was -1.9%. The Percent Effect is 10.1% in assay [6]; 15.2% in the assay listed under Homo sapiens; 5.71% in [7]; 21.2% in assay [8]; -17.7% in [9].

As to `CCn1cc(CN2CC3CCCN3C[C@H]2C)c(C)n1` (stereo partly drawn), the Percent Effect in assay [1] was -2.31%; in assay [2], 9.46%; in assay [3], 3.58%; in assay [4] it was -8.58%; with Trypanosoma cruzi it was -1.98%; in [5], -2.09%. Further, the Percent Effect in assay [6] was 20.3%; in the assay filed under Homo sapiens, 2%; in assay [7] it was 4.3%; in assay [8], 9.09%; in [9], -14.7%.

Source of the values: ChEMBL document CHEMBL3988442, “University of Dundee, Small-Polar-MMV Screening Library” (2021).
